Many of the other results were omitted from the sample, so hits are more common in it than they were.
STK33 inh: blocks human STK33 kinase activity | ADP-Glo luminescence, MBP substrate | AID 2322 | inhibition, % at 12.5 µM | Q9BYT3 | actives 0.44% (n = 27,000); in the data active means inhibition above about 20%
Target sequence (Q9BYT3 whole entry, looked up): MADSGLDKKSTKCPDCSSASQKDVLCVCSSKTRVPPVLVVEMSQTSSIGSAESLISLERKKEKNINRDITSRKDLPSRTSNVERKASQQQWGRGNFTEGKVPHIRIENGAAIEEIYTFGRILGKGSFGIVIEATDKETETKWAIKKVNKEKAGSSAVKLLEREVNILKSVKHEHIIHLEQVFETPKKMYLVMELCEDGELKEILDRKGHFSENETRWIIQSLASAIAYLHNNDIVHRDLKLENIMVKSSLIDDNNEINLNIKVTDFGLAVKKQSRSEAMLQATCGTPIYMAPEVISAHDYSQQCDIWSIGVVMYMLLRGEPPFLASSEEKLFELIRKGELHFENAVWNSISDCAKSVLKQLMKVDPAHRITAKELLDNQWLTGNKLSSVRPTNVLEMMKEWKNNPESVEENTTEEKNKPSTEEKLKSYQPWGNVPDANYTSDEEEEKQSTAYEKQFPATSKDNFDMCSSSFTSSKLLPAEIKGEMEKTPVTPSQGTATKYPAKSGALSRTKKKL
MITF inh: inhibitors of MITF. inhibition, % (concentration not given with the values). actives 0.28% (n = 37,000). TRPM1 promoter luciferase, luminescence, 24 h; in the data active means inhibition above about 85%;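 further: human melanocyte line stably carrying TRPM1 promoter luciferase reporter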
mut p53 react: re-activators of the mutant p53 pathway; SW480 PUMA-promoter luciferase, p53 mutant reactivation; activation, % at 9.98 µM; actives 1.5% (n = 28,000); AID 624151; in the data active means activation above about 52%
NOMO-1 viab: STK33 inhibitor candidate reducing NOMO-1 cell viability | NOMO-1 AML viability, CellTiter-Glo luminescence, 72 h | inhibition, % (no concentration beside the values) | actives 7.5% (n = 37,000) | AID 2330; in the data active means inhibition above about 80%
Active calls of the source: *; ? = inconclusive; · = not tested or not shown.

SMILES	STK33 inh	MITF inh	mut p53 react	NOMO-1 viab
O=S1(=O)CCC(N(S(=O)(=O)c2ccc(F)cc2)S(=O)(=O)c2ccc(Cl)cc2)C1 (configuration not stated)	-1	-23	·	15
C#CCOc1ccc(C(Nc2ccccn2)c2ccc3cccnc3c2O)cc1 (configuration not stated)	9	43	-9	113*
C[C@@H]1CN([C@H](C)CO)C(=O)Cc2cc(NC(=O)Nc3cccc4ccccc34)ccc2O[C@H]1CN(C)Cc1ccccc1	3	8	·	8
CC(=O)Nc1nonc1-c1nc2ccccc2n1Cc1ccccc1Br	4	11	50	115*
Cc1ccc(NC(=O)c2ccc3c(=O)n(Cc4ccco4)c(=S)[nH]c3c2)cc1Cl	8	-7	·	121*
CCOc1ccccc1C(=O)Nc1ccc(S(=O)(=O)Nc2ccccn2)cc1	24*	5	39	-26
CC(C)(CO)NC(=S)NCC1CCCO1 (configuration not stated)	-1	-8	·	-4
O=C1CCC(=O)N1CNc1cc(C(F)(F)F)cc(C(F)(F)F)c1	·	-39	·	31
CCOC(=O)C1C(=O)C(=O)Nc2ccccc21 (configuration not stated)	-3	15	-2	21
COc1cc(C[C@@]2(O)C(=O)OC[C@@H]2Cc2ccc(OC)c(OC)c2)ccc1O	3	67	·	78
CC(C)=CCc1c(O)cc(O)c2c(=O)cc(-c3ccc(O)cc3)oc12	?	18	-60	94*
Cc1cccc(OCC(=O)NC(=S)Nc2ccc(C)cc2O)c1	6	30	-1	102*
C[C@@H]1CN([C@@H](C)CO)C(=O)c2cc(NC(=O)Nc3ccc4c(c3)OCO4)ccc2O[C@@H]1CN(C)Cc1ccc(Cl)c(Cl)c1	2	2	-41	95*
C[C@H]1CN([C@@H](C)CO)C(=O)c2cc(NC(=O)Nc3ccc(F)cc3)ccc2O[C@H]1CN(C)Cc1ccc(Cl)c(Cl)c1	1	5	·	99*
COc1ccc(C(=O)CC2(O)C(=O)N(Cc3ccccc3Cl)c3ccc(Cl)cc32)cc1OC (configuration not stated)	2	52	-10	90*
Cc1cc(N(CC(=O)Nc2ccc(F)c(Cl)c2)S(C)(=O)=O)ccc1Br	1	47	-9	93*
Cc1c(NC(=O)COc2ccc(Br)cc2)cccc1-c1nc2ncccc2o1	1	-57	54*	30
C[C@H](CO)N1C[C@H](C)[C@H](CN(C)S(=O)(=O)c2ccc(F)cc2)Oc2ccc(NC(=O)CCC(F)(F)F)cc2CC1=O	0	20	·	126*
C[C@@H]1CN([C@H](C)CO)C(=O)c2cccc(NC(=O)CCCCCC(=O)Nc3ccccc3N)c2O[C@H]1CN(C)Cc1ccncc1	·	3	·	8
COc1ccc2oc(-c3cccc(NC(=O)COc4ccc(Cl)cc4)c3)nc2c1	5	30	91*	18
COc1ccc(NC(=O)C(C)Oc2ccccc2)cc1NC(=O)c1ccco1 (configuration not stated)	3	10	0	-14
C[C@@H]1CN([C@H](C)CO)C(=O)c2cccc(NC(=O)Nc3ccccc3)c2O[C@@H]1CN(C)Cc1ccc(C(F)(F)F)cc1	·	-6	·	38
Cn1cnnc1Sc1c([N+](=O)[O-])ncn1C	·	·	-4	·
COc1cc2c(c3c1C(=O)C[C@H](c1ccccc1)O3)C=CC(C)(C)O2	0	·	29	·
C[C@@H]1CN([C@H](C)CO)C(=O)c2cccc(NC(=O)c3nc4ccccc4s3)c2O[C@H]1CN(C)Cc1ccc2c(c1)OCO2	·	41	·	98*
SMILES	STK33 inh	MITF inh	mut p53 react	NOMO-1 viab
C[C@H](CO)N1C[C@H](C)[C@H](CN(C)Cc2ccc(C(=O)Nc3ccccc3N)cc2)Oc2ccc(NC(=O)Nc3cccc4ccccc34)cc2CC1=O	·	24	·	141*
NC(=O)c1c(NC(=O)C2CC(=O)OC23CCCCC3)sc2c1CCCCC2 (configuration not stated)	-1	-3	2	8
O=C(CS(=O)(=O)c1ccc2ccccc2c1)c1cc2ccccc2oc1=O	12	-3	-7	23
CCOc1cc(C)c(Cl)cc1S(=O)(=O)NCc1ccccn1	1	-14	5	15
Cc1cc(C)cc(OCC(=O)Nc2cc(-c3nc4ccc(C)cc4o3)ccc2C)c1	11	-30	-16	105*
CC1CC(=O)c2c(ccc3c2C(=O)c2cccc(O)c2C3O)C1 (configuration not stated)	3	4	-56	118*
COc1ccc(CN(C)C[C@H]2Oc3ccc(NC(=O)Nc4ccc(OC)cc4)cc3C(=O)N([C@@H](C)CO)C[C@H]2C)cc1	2	-3	8	29
C[C@H]1CN([C@@H](C)CO)C(=O)c2cc(NC(=O)Cc3cn(C)c4ccccc34)ccc2O[C@@H]1CN(C)Cc1ccncc1	·	22	·	96*
COC(=O)c1cc(-c2ccccc2)sc1NC(=O)c1cc(-c2cccnc2)nc2ccccc12	1	-6	18	30
CC1(C)C=Cc2c(c3occc3c3oc(-c4ccccc4)cc(=O)c23)O1	·	-8	·	95*
CC(C)c1ccc(NC(=O)CN(C)S(=O)(=O)c2ccc3ccccc3c2)cc1	-1	9	-3	-9
O=C1O[C@H](c2ccccc2)[C@H](c2ccccc2)N2[C@H]1[C@@H](C(=O)N1CCN(c3ncccn3)CC1)[C@]1(C(=O)Nc3ccc(C#CC4=CCCCC4)cc31)[C@H]2c1ccccc1OCCO	8	·	·	·
CS(=O)(=NS(=O)(=O)c1cccs1)c1ccc(OC(=O)c2ccc(Cl)cc2)cc1 (configuration not stated)	·	-22	·	26
C[C@H](CO)N1C[C@H](C)[C@@H](CN(C)Cc2ccc(C(F)(F)F)cc2)Oc2c(NC(=O)Nc3ccc4c(c3)OCO4)cccc2C1=O	·	21	·	105*
C[C@H]1CN([C@@H](C)CO)C(=O)Cc2cc(NC(=O)Nc3ccc(C(F)(F)F)cc3)ccc2O[C@H]1CN(C)Cc1ccccc1	-9	39	·	85*
C[C@H]1CN([C@@H](C)CO)C(=O)c2cc(NC(=O)NC3CCCCC3)ccc2O[C@@H]1CN(C)Cc1ccc2c(c1)OCO2	1	-6	-6	26
CNC(=O)CN(c1ccc(Br)cc1)S(=O)(=O)c1ccc(C)cc1	2	3	-8	26
COc1cc(/C=C/C(=O)OCC[N+](C)(C)C)cc(OC)c1O	-4	-7	9	-10

From PubChem BioAssay
